Assay outcomes from PubChem.
These entries were drawn from the full list.
aSyn 5UTR act – Activators via SNCA 5'UTR binding, MLPCN | 300,000 compounds, 7.1% hits | activity score, % (tested at 7.5 µM), hits read low | alpha-synuclein 5'UTR reporter, activators screen; in the data active = activity score below about -60%
The depositor's hits bear a star.

SMILES	aSyn 5UTR act
Cc1ccc(/C=C2\SC(=S)N(CCCC(=O)Nc3cc(C)on3)C2=O)cc1	57.9
CCOC(=O)c1c(SCC(=O)Nc2nccs2)nc(C)c(C)c1C	-67.7*
c1nc(Nc2ccc(N3CCOCC3)cc2)c2ccsc2n1	-63.2*
Cc1ccc(NC(=O)CCC(=O)c2cccs2)c(Br)c1	-78.7*
O=C(N/N=C/c1c[nH]c2ccc(Br)cc12)c1ccccn1	-63.2*
COc1ccccc1NC(=O)Cn1nnc(-c2ccccc2NC(=O)c2cc3ccccc3oc2=O)n1	-118.9*
CCOC(=O)c1sc(-c2ccc(Br)cc2)cc1N	-185.4*
O=S(=O)(/C=C/c1ccccc1)Oc1ccccc1	-79.8*
COCc1cc(C)nc2sc(C(=O)Nc3ccccc3F)c(N)c12	-81.9*
Cc1cc(C)n2nc(C(=O)Nc3ccc4c(c3)OCO4)nc2n1	-112.9*
CC(=O)c1ccc(OCc2cc(C(=O)NC(C)c3cnn(C)c3)no2)cc1 (stereo not drawn)	-86.7*
CN(C)c1ccc(C2=NOC(CN3C(=O)c4ccccc4S3(=O)=O)C2)cc1 (stereo not drawn)	-134.3*
Cc1nc2cc(NC(=O)N3CCC(c4ccccc4)C3)ccc2n1C (stereo not drawn)	-103.8*
C=CCn1c(N)c(C(=O)Nc2ccccc2)c2nc3ccccc3nc21	59.5
Cc1ccc(SC[C@H](c2ccccc2)N2CCN(C)CCC2=O)cc1	-137.6*
O=C(NCc1ccccn1)c1cc(-c2ccccc2)on1	-78.6*
COc1cccc(-c2nn(C)c3sc(C(=O)NCCCN(C)Cc4ccccc4)cc23)c1	-76.0*
Cc1ccc(C)c(N(CC(=O)Nc2ccc(-c3nc4ccc(C)cc4s3)cc2)S(C)(=O)=O)c1	-80.0*
Cc1cc(C(=O)NCCC2=CCCCC2)ccc1[N+](=O)[O-]	-121.1*
COCC(C)N1CCC(Oc2cccc(C(=O)NCCc3ccccc3)c2)CC1 (stereo not drawn)	-71.8*
COc1cccc2sc(N3CCN(C(=O)c4ccc([N+](=O)[O-])o4)CC3)nc12	-110.3*
O=C(CSc1nc2ccsc2c(=O)n1NC(=O)c1ccccc1)NCc1ccco1	-70.5*
CC(C)(C)c1cc(C(=O)N/N=C/c2ccccc2O)n(-c2ccccc2)n1	62.4
O=c1cc(-c2ccccc2)nc2cc(-c3ccc(F)cc3)[nH]n12	-109.4*
COc1ccc2cc[nH]c2c1	70.8
SMILES	aSyn 5UTR act
COc1ccc(OC)c(/C=C/C(=O)c2ccc3c(c2)OCCO3)c1	-155.8*
COc1cc(CNCCc2ccc(S(N)(=O)=O)cc2)ccc1OCc1ccc(Cl)cc1	-64.2*
COC(=O)c1ccc2c(=O)[nH]c(CSc3nc(C)cs3)nc2c1	-94.0*
CCOC(=O)CCSc1nc(C)c2cc(C)ccc2n1	-86.6*
CCn1c(C)nc2cc(NC(=O)Nc3cccc(C(C)=O)c3)ccc21	-98.9*
Cc1cccc(CSC2=NN3CCCC(=O)N=C3S2)c1	-69.2*
O=C(CCc1ccccc1)Nc1ccccc1	-80.3*
CCOC(=O)c1cn2nc(Oc3ccc(C)cc3)ccc2n1	-75.2*
COC1=C(Nc2ccc(O)cc2)C(=O)c2ccccc2C1=O	-109.5*
CCN(CC)c1ccc(/C=C2\SC(N)=NC2=O)cc1	-113.8*
COc1cccc(OC)c1C(=O)NNC(=O)c1cccc(COc2ccc3c(c2)CCC3)c1	-90.9*
Cc1ccc(Cc2cnc(NC(=O)c3cccs3)s2)cc1	-91.2*
Cc1cccc(C(=O)NNC(=O)c2ccccc2O)c1	-75.8*
CC(=O)c1ccc2c(c1)Cc1cc(C(C)=O)ccc1-2	-124.7*
CCCSc1nc2c(cnn2-c2ccccc2)c(=O)n1N	-83.0*
CC(/C=C/c1ccccc1)=N\Nc1ccccc1[N+](=O)[O-]	-149.9*
COc1ccc2c(c1)Cc1sc(NC(=O)c3ccco3)nc1-2	-264.7*
O=C(CSCc1ccccc1)Nc1cccc(F)c1	-127.5*
O=C(Nc1ccc(NC(=O)c2cc3ccccc3o2)cc1)c1ccco1	-94.7*
COc1ccc(NC(=O)c2ccc3[nH]c(C)c(C)c3c2)cc1	-101.4*
O=C(O)c1cc(O)c2c(c1)C(=O)c1cc(O)cc(O)c1C2=O	-80.5*
O=C(Nc1ncccc1O)c1ccc2c(c1)OCO2	-207.3*
Cc1ccccc1Oc1cc(NC(=O)Cn2cnc([N+](=O)[O-])c2)cc([N+](=O)[O-])c1	-90.8*
CC(c1ccccc1)c1nnc(NC(=O)Nc2ccccc2F)s1 (stereo not drawn)	-95.2*
COc1cccc(C(=O)N=c2sc3c(C)ccc(OC)c3n2C)c1	-208.6*
SMILES	aSyn 5UTR act
O=C(CSc1nc(O)c(Cc2ccccc2)c(=O)[nH]1)c1ccccc1	-62.8*
O=c1c2ccccc2nnn1CSc1nnc2ccccn12	-92.9*
CC(C)c1ccc(N=C2N=C(N)c3ccccc32)cc1	-132.4*
Cc1ccc(SCC(=O)c2ccc[nH]2)cc1	-126.5*
CC1Oc2ccccc2C=C1/C=N/NC(=O)c1ccccc1O (stereo not drawn)	-130.8*
Cc1cc(C(=O)COC(=O)C2=COCCO2)c(C)n1-c1cccc(F)c1	-156.1*
COc1ccc2cc(OCC(=O)NNC(=O)Nc3ccc(C(C)=O)cc3)ccc2c1	-88.4*
COc1ccc(C(=O)Nc2cccc(C(C)=O)c2)cc1OC	-70.9*
C/C(CC(=O)Nc1ccc(C)c(Cl)c1)=N\NC(=O)c1ccccn1	-70.6*
Cc1cc(N/N=C/c2ccc(O)cc2O)nc(-n2nc(C)cc2C)n1	71.8
O=[N+]([O-])c1cccc(/C=C/c2ccccn2)c1	-140.7*
Cc1ccsc1/C=N/Nc1cccc(C(=O)O)c1	105.0
CC1CCC(NC(=O)c2ccc(NC(=O)CC3SC(N4CCCC4)=NC3=O)cc2)CC1 (stereo not drawn)	-129.4*
COc1ccc(C(=O)Nn2cnc3ccccc3c2=O)c(OC)c1	-88.0*
O=C(Nc1cccn2ncnc12)c1ccccc1	-64.7*
O=C(CC12CC3CC(CC(C3)C1)C2)NC(=S)NCc1ccccc1	52.3
CCN(Cc1ccccc1)C(=O)CCCOc1ccccc1	-91.4*
O=C(NC(=O)c1csnn1)Nc1ccccc1Cl	-102.8*
CCCOc1ncnc2c1sc1nc3c(cc12)COC(C)(C)C3	-111.9*
Cc1nn(C)c(C(=O)Nc2ccc(Br)cc2F)c1Br	-110.1*
CCOc1ccc2cc(C(=O)NCc3ccccc3)c(=N)oc2c1	-101.9*
Cc1ccc2nc(CCc3ccc(N)cc3)[nH]c2c1	-135.9*
COc1ccc(OC)c(Cc2nnc(CCC(=O)N3CCCCCC3)o2)c1	-73.7*
Cc1ccc2nc(-c3ccccc3O)c(Nc3ccc4c(c3)OCCO4)n2c1	-64.7*
CCN(CC)CCCC(C)NC(=O)c1c(NC(=O)c2ccccc2)sc2c1CCCC2 (stereo not drawn)	-78.9*
SMILES	aSyn 5UTR act
Cc1cccc(Nc2nc(-c3cccs3)cs2)n1	-90.5*
O=C(NC(=S)Nc1cccc(F)c1)c1cccc([N+](=O)[O-])c1	-109.1*
CC(C)CC1c2[nH]c3ccccc3c2CCN1C(=O)c1cnccn1 (stereo not drawn)	-94.5*
O=c1[nH]c(N/N=C\c2ccc3c(c2)OCO3)nc2ccccc12	-161.0*
O=C(O)CC1=C(Nc2ccccc2)C(=O)N(c2ccccc2)C1c1ccc(Br)cc1 (stereo not drawn)	-104.5*
COc1ccc(Nc2ccnc(Nc3ccc(OC)cc3)n2)cc1	-119.8*
CCC(=O)N1CCc2cc(-c3csc(NC(=O)c4ccco4)n3)ccc21	-76.7*
N/C(=N\OC(=O)Nc1ccccc1)c1ncc([N+](=O)[O-])s1	-94.2*
Nc1c(N=Nc2cccc(Cl)c2)c(=O)[nH]n1-c1ccccc1	-66.1*
OCCN1CCN(CC(O)COc2ccc(-c3ccccc3)cc2)CC1 (stereo not drawn)	-125.5*
COCCNc1oc(-c2ccc(Cl)cc2)nc1C#N	-161.7*
COc1ccccc1/C=C/C=C(\C#N)C(=O)NC(C)c1ccccc1 (stereo not drawn)	-74.0*
O=C(Nc1nnc(C2CC2)s1)c1ccco1	-74.0*
Brc1cccc(-c2n[nH]c(-c3ccccc3)n2)c1	-76.9*
COc1ccc(NC(=O)Nc2nc3c(s2)CCCC3)cc1	-155.3*
O=C(Nc1ccc2c(c1)OCO2)N1CCN(S(=O)(=O)c2ccc(Cl)cc2)CC1	-67.8*
CCCNC(=O)C(=O)Nc1ccc(N(C)C)cc1	-126.4*
